NOTCH ag: agonists of NOTCH signaling; NOTCH signaling luciferase reporter cells, luminescence; activation, % at 2.5 µM; 15,000 tested, 0.4% active; AID 434982; in the data active means activation above about 2.2%
Nox1 inh: human Nox1 inhibition | Q9Y5S8 | 16,000 tested, 0.81% active | AID 1792 | inhibition, % at 6.7 µM | HT29 cells, luminol chemiluminescence ROS
Target sequence (Q9Y5S8 whole entry, looked up): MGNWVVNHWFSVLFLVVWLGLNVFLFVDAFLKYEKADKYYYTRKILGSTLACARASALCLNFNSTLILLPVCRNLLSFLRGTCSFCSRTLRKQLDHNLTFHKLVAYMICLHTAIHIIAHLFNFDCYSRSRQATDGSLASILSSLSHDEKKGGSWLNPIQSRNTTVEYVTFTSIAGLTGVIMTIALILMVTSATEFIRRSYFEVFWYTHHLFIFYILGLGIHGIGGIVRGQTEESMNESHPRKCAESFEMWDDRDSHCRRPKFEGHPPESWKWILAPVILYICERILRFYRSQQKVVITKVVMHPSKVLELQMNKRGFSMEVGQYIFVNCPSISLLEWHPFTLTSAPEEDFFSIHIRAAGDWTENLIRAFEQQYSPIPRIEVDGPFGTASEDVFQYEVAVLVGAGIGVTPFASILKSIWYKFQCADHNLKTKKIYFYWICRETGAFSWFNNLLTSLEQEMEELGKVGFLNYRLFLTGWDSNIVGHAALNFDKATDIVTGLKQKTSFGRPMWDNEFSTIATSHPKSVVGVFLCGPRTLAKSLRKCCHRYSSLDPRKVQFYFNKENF
Luminol counter: counter-screen for Nox1 inhibitors: inhibitors of luminol chemiluminescence; HRP/luminol/H2O2 chemiluminescence counterscreen; inhibition, % at 6.7 µM; 16,000 tested, 0.4% active; AID 1823; further: reference of the scale not given here
S1P1 agonist: activates the human S1P1 receptor; P21453; S1P1 agonist cell-based reporter assay; activation, % at 4.5 µM; 16,000 tested, 1.5% active; AID 1044; in the data active means activation above about 80%
Starred values were filed as active, the others as inactive; / = not tested or not shown. Hits are enriched below; roughly 3.1% of the tested compounds scored in any of these assays. Unless noted, no stated cut-off is given here; in the data, active means inhibition above about 75%; inactive means the rest.

SMILES | NOTCH ag | Nox1 inh | Luminol counter | S1P1 agonist
O=C(NNc1nc(-c2cccc([N+](=O)[O-])c2)cs1)c1ccccc1Cl | 0 | 75* | 1 | 23
Cn1nc(C(C)(C)C)cc1C(=O)O/N=C(\N)c1ccccc1 | 0 | 4 | -8 | 72
CC(=O)C1C(=O)C=C(/C=C/c2ccccc2)CC1c1ccccc1 (stereo unspecified) | 0 | 3 | 5 | 99*
ON/C=N/c1nnc(C(F)(F)F)s1 | 0 | 80* | -4 | 4
CC(C)(C)OC(=O)N1CCCN(C(=O)c2sc3ccccc3c2Cl)CC1 | -1 | 10 | -3 | 3
Cc1ccc(Cn2nc(C(=O)O/N=C(\N)c3ccccc3)cc2C)cc1 | 0 | 32 | 0 | 100*
CC(C)(C)OC(=O)N[C@@H](Cc1ccccc1)c1n[nH]c(=S)n1CC1CCCO1 (stereo partly specified) | 0 | 14 | 97* | -13
COc1cc(/C=N\n2c(C)n[nH]c2=S)cc(OC)c1OC | 0 | 53 | 101* | 14
N#C/C(=C\c1cccs1)C(=O)N1CCOCC1 | / | -55 | 2 | 100*
O=C(CSc1nnc(SCC(=O)c2cccc([N+](=O)[O-])c2)s1)c1cccc([N+](=O)[O-])c1 | 0 | 18 | 92* | 26
Cc1cc(C)cc(NC(=O)Nc2ccc(N3CCCCC3)cc2)c1 | 0 | 85* | -9 | 14
O=[N+]([O-])c1cc(C(F)(F)F)cc([N+](=O)[O-])c1N/N=C/c1ccccc1O | 0 | 22 | -1 | 14
ON/C=N/c1nnc(Cc2ccc(F)cc2)s1 | 0 | -23 | 1 | -3
Cc1nnsc1C(=O)N1CCC(C(F)(F)F)CC1 | 0 | 6 | -6 | -3
Cc1nnsc1-c1n[nH]c(=S)n1C1CC1 | 0 | 12 | 99* | -13
CCOC(=O)N1CCC(NC(=O)c2ccco2)CC1 | 0 | 16 | -5 | 7
Cc1ncc2c(N)ncnc2n1 | -1 | -2 | -3 | 1
CC(=O)c1ccc(NCN2C(=O)/C(=C\N(C)C)NC2=S)cc1 | 0 | 100* | 10 | -7
Cc1nc2cccc(F)c2c(=O)[nH]1 | 0 | -10 | 1 | 0
O=C(NNc1c([N+](=O)[O-])cc(C(F)(F)F)cc1[N+](=O)[O-])c1ccccc1-n1cccc1 | -1 | 102* | -9 | 109*
Cc1cc(C(=O)O/N=C(\N)c2ccc(C(C)(C)C)cc2)no1 | 0 | 23 | -6 | 90*
CCOC(=O)c1sc(COc2cccc(Cl)c2)nc1C | -1 | -11 | 0 | 91*
CCOC(=O)c1ccc(NC(=O)NC(=O)c2c(SC)nsc2SC)cc1 | 0 | -45 | 0 | -21
O=C1c2ccccc2C(=O)N1CCCOc1ccc(Cl)cc1 | 0 | 23 | -6 | 19
CCCNC(=S)NCCO | 0 | -7 | -2 | -2
SMILES | NOTCH ag | Nox1 inh | Luminol counter | S1P1 agonist
CC(=O)OC1C[C@H](n2cc(C)c(=O)[nH]c2=O)O[C@@H]1COS(=O)(=O)c1ccc(C)cc1 (stereo partly specified) | 3.0* | -58 | 2 | -15
O=C(/C(=C\c1cccs1)c1ccsc1)N1CCOCC1 | -1 | -15 | -2 | -4
Cn1c(CC2Sc3ccccc3NC2=O)nnc1SCC(=O)Nc1cccc(C(F)(F)F)c1 (stereo unspecified) | 0 | 17 | 93* | 18
C=CCn1c(SCc2n[nH]c(=S)n2C)nnc1-c1ccccc1 | -1 | 4 | 82* | -5
CCC(=O)Nc1cccc2c(NC(=O)CC)cccc12 | -1 | -54 | 3 | 82*
CCOC(=O)c1nc(-c2cccs2)no1 | -1 | -12 | 0 | -2
Cc1nn(C)c(C)c1NC(=O)/C(C#N)=C\N(C)C | 0 | -26 | 1 | 4
COc1ccc(/C(N)=N/OC(=O)c2ccccc2)cc1OC1CCCC1 | 0 | 0 | -1 | 102*
Cc1c(NCN2C(=O)CCC2=O)cc2c(c1[N+](=O)[O-])C(C)(C)CC2(C)C | 0 | -2 | -1 | 81*
O=c1[nH][nH]c2cccc(F)c12 | -1 | 79* | 11 | 5
N#CCSC1=CC(=O)CC(c2ccccc2)S1 (stereo unspecified) | 0 | -46 | 3 | 91*
COc1ccccc1NC(=S)Nc1ccccn1 | -1 | -22 | 2 | -10
COC(=O)c1sccc1-c1ccc(CN2CCCc3cc(OC)ccc32)o1 | 0 | 94* | -30 | -5
N/C(=N\OC(=O)c1c(F)cccc1F)c1cccc(-n2cccc2)c1 | 0 | -5 | -5 | 95*
Cn1nc(C(F)(F)F)c(-c2ccccc2)c1N1C(=O)C2C3C=CC(C3)C2C1=O (stereo unspecified) | 0 | -48 | -2 | 86*
COc1ccc(C(=O)/C=C/OC(=O)c2cc(C(F)(F)F)cc(C(F)(F)F)c2)cc1 | 0 | -15 | 3 | -1
COc1ccccc1NNC(=O)c1cc(C(C)(C)C)nn1Cc1ccccc1 | 0 | 91* | 0 | 9
Nc1nc(-c2cccc([N+](=O)[O-])c2)cs1 | 0 | 15 | 4 | 7
COCCCNC(=S)NNC(=S)Nc1ccccc1 | 0 | 91* | 4 | 3
Cc1c(C)n(Cc2ccc(Br)cc2)c(=O)n(Cc2ccc(Br)cc2)c1=O | 0 | -19 | 3 | 102*
CCOC(=O)C(NC(=O)C1CCC(c2ccc(Cl)cc2)CC1)C(C)C (stereo unspecified) | 0 | 5 | -2 | -7
Cc1cc(C(=O)O)cc(=O)[nH]1 | -1 | -57 | -1 | -9
COc1ccc(-c2csc(CN3CCN(c4ccccc4OC)CC3)n2)cc1 | 0 | -38 | 3 | 4
CC(C)(C)C(=O)NNC(=O)c1cc(C(C)(C)C)nn1Cc1ccccc1 | 0 | -31 | 2 | -4
COc1ccc(C(N)=O)cc1OC1CCCC1 | -1 | -7 | -2 | -18
SMILES | NOTCH ag | Nox1 inh | Luminol counter | S1P1 agonist
CCOC(=O)c1sc(-c2ccccc2)nc1C | -1 | -45 | 2 | 97*
COc1cc2ncnc(NNS(=O)(=O)c3cc(C)c(Cl)cc3C)c2cc1OC | -1 | 101* | 9 | 1
Cc1cc(-c2nnc(-c3cccc(C(F)(F)F)c3)o2)no1 | 0 | 0 | -1 | 80*
COc1ccc(C(C)=O)cc1CSc1nnnn1-c1ccc(OC)c(OC)c1 | / | -35 | -2 | -46
Cn1ncc2c(NNC(=O)c3cc(Cl)cc(Cl)c3)ncnc21 | -4 | 29 | 0 | -7
CCCc1c(OCCCOc2ccc3c(=O)c(-c4ccccc4)coc3c2)ccc(C(C)=O)c1O | 0 | -57 | 3 | 95*
COc1ccc(-c2coc3cc(OS(=O)(=O)c4ccccc4)ccc3c2=O)cc1 | 0 | -6 | -1 | 48
CC(C)(C)OC(=O)NCc1n[nH]c(=S)n1Cc1ccccc1 | 0 | -23 | -1 | -7
Cc1nc(-c2noc(-c3ccc(C(F)(F)F)cc3)n2)cs1 | 0 | 2 | -5 | 14
O=C1CC23CCCCC2(C1)CC(=O)C3 (stereo unspecified) | 0 | 5 | -4 | -5
O=C(Nc1ccccc1N1CCCCC1)c1ccco1 | -1 | -9 | 3 | -10
CCOC(=O)C1CCN(C(=O)c2sc(-c3ccccc3)nc2C)CC1 | 0 | -35 | -1 | 5
O=C(NC(=O)N1CCOCC1)c1ccc([N+](=O)[O-])s1 | -1 | -29 | 3 | 89*
CC(=NCCc1ccccc1)C1CCOC1=O (stereo unspecified) | -1 | -56 | 0 | 114*
CSC(=CC(=O)c1ccncc1)SC | 3.5* | -18 | -5 | -5
